From PubChem BioAssay
A selection: hits, their analogues and other compounds. The true share with any hit is near 5.9%.
Rtt109 HAT inh = inhibitors of C. albicans Rtt109/Vps75 HAT, primary screen, biochemical, ThioGlo CoA-SH fluorescence, plate reader; Histone acetyltransferase RTT109 (Candida albicans (strain SC5314 / ATCC MYA-2876)), …; 330,000 tested, 0.16% active; inhibition, % at 34.9 µM; purified Rtt109/Vps75, 4 h;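 active means inhibition of at least 50% in every replicate; inconclusive means best replicate reaches 50% inhibition but some replicates fall short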
ABHD5 PLIN5 PPI = ABHD5-PLIN5 interaction inhibitors, primary screen, cell lysate, split luciferase complementation, luminescence; Perilipin-5 (Homo sapiens) + 1-acylglycerol-3-phosphate O-acyltransferase ABHD5 (Homo …; Split G. princeps luciferase complementation, 4 h; inhibition, % at 4 µM; 360,000 tested, 0.78% active; AID 602281, 2012;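 active means inhibition above the mean inhibition across every tested compound plus 3 SD, cut at about 22% in these data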;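 further: 0% = DMSO only wells and the 100% control is not disclosed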
ALR H2O2 inh = inhibitors of human ALR sulfhydryl oxidase, primary screen, biochemical, H2O2 detection, HRP-luminol luminescence, single point; purified ALR, DTT oxidation; inhibition, % (test concentration not listed); 290,000 tested, 3.8% active;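 active means mean replicate inhibition above about 79%, with every replicate also reaching it, limit read from the data; inconclusive means only one of the two criteria met; inactive means mean below limit and not every replicate reaching it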
Target sequence (P55789 whole entry, looked up): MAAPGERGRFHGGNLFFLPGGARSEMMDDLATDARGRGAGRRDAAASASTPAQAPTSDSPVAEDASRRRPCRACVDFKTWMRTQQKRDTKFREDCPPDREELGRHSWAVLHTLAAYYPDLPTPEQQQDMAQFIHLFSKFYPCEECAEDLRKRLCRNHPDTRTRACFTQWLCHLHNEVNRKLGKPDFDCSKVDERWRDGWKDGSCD
rCAG RNA binder = binders of r(CAG) RNA repeats, primary screen, biochemical, fluorescence | r(CAG) RNA repeat, TO-PRO-1 dye displacement fluorescence | inhibition, % at 3 µM | 370,000 tested, 1.3% active;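 active means inhibition above the plate cutoff, the mean of all test compounds on that plate plus 3 SD, cut at about 35% in these data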;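 further: 0% = DMSO alone and 100% = 100 µM mitoxantrone as full dye displacement; higher means more dye released from RNA so lower well fluorescence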
PRMT1 FP inh = PRMT1 methyltransferase inhibitors, primary screen, biochemical, fluorescence polarization | Protein arginine N-methyltransferase 1 (Homo sapiens), Q99873 | recombinant PRMT1, activity-based probe fluorescence polarization | inhibition, % at 2.79 µM | 370,000 tested, 1.3% active | AID 652257, 2013;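 active means inhibition above about 21% made by adding two undisclosed values, limit read from the data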
Target sequence (Q99873 whole entry, looked up): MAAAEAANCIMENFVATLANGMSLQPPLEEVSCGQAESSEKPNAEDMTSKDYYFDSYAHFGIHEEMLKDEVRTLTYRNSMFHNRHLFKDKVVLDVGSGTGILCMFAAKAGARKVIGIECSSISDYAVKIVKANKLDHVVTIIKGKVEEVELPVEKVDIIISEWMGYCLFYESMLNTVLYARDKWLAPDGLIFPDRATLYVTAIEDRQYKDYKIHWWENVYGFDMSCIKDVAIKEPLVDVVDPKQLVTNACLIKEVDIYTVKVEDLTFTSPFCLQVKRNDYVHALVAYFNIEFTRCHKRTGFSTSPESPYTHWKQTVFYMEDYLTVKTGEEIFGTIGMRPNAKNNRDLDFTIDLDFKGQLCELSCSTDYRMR
LANA-H2A inh = blockers of LANA interaction with H2A/H2B – biochemical, FP readout, HTS, primary screen; Protein LANA1 (Human herpesvirus 8 type P (isolate GK18)), Q9QR71; cell-free LANA-H2A/H2B peptide, fluorescence polarization; inhibition, % (test concentration not listed); 320,000 tested, 0.6% active; in the data active means inhibition mostly above about 10%, no sharp cut-off; inactive means mostly below about 6.7%
PRMT1 confirm = PRMT1 methyltransferase inhibitors, confirmation, biochemical, fluorescence polarization, triplicate; inhibition, % at 2.79 µM; recombinant His-PRMT1, activity-based probe fluorescence polarization; 3,300 tested, 42% active; shares compounds with PRMT1 FP inh; AID 687036, 2013;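 active means mean inhibition across replicates above the hit cutoff derived for the earlier primary screen, cut at about 22% in these data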
Starred values were filed as active, the others as inactive; i = inactive; ? = inconclusive; . = no result given.

SMILES | Rtt109 HAT inh | ABHD5 PLIN5 PPI | ALR H2O2 inh | rCAG RNA binder | PRMT1 FP inh | LANA-H2A inh | PRMT1 confirm
Cc1ccc(S(=O)(=O)C/N=C(/NC(=S)N(c2ccccc2)c2ccccc2)c2ccccc2)cc1 | -6 | -47 | 23 | 14 | 28* | 3 | 27*
COc1cccc(CNC(=O)[C@H]2CCCN2C(=O)[C@H]2CCCN2C(=O)c2ccc(Cl)cc2)c1 | . | . | . | 2 | 0 | . | .
Cc1cc(Cl)ccc1N=c1ssnc1Cl | 1 | -3 | 11 | 7 | 44* | 6 | 94*
Cc1ccc(-c2cc3nc(-c4ccco4)cc(N4CCN(Cc5ccoc5)CC4)n3n2)cc1 | . | . | . | . | 27* | . | 9
CC(C)c1ccccc1NC(=O)CCc1nc2ccccc2s1 | 0 | 0 | -9 | 4 | 32* | -6 | 16
C=CCNC(=S)NNC(=O)c1ccco1 | 0 | -4 | 12 | 1 | 2 | 1 | .
CCOC(=O)Nc1ccc(NCc2ccc(F)cc2)nc1N | -10 | -16 | -68 | 12 | 64* | 14 | 14
COc1cc(NC(=O)c2ccccc2)c(C)cc1NC(=O)CSc1nnc(-c2ccco2)n1Cc1ccco1 | . | . | . | 7 | -2 | . | .
COc1ccc(-c2csc(NNC3=NCCCCC3)n2)cc1 | . | . | 8 | 0 | 38* | -3 | 32*
C=CCOc1c(Br)cc(CNc2ccc(NC(=O)CCC)cc2)cc1OCC | 8 | 4 | 13 | -1 | 3 | -4 | .
Cc1cnc(C=O)c2cccc([N+](=O)[O-])c12 | . | 13 | . | 3 | 2 | . | .
CN1C(=O)CC(=O)N(C)c2cc(S(=O)(=O)N(C)Cc3ccccc3)ccc21 | -6 | 7 | -8 | -1 | 54* | -2 | 36*
CCOc1cc(/C=C2\NC(=O)NC2=O)ccc1OC(C)C(=O)O (stereo not drawn) | 10 | -3 | 1 | 0 | -3 | -7 | .
CC1CCN(S(=O)(=O)c2ccc3c(c2)N(C)C(=O)CC(=O)N3C)CC1 | 4 | -2 | 0 | 2 | 47* | -3 | 44*
COC(=O)CNc1ccc2c(c1)OCO2 | -1 | 3 | 7 | 5 | 36* | 14 | 5
Cc1nnc(SCC2=C(C(=O)O)N3C(=O)C(NC(=O)c4cccc(F)c4F)C3SC2)s1 (stereo not drawn) | 2 | 5 | . | 24 | 59* | -6 | 29*
Cc1ccc(OCc2nnc(SCC(=O)Nc3cccc4ccccc34)n2Cc2ccco2)cc1 | . | . | . | 5 | 3 | . | .
CC1=NN(C(N)=S)C(=O)C1N=Nc1c(C)cc(C)cc1C (stereo not drawn) | 7 | 8 | -5 | 5 | -2 | -1 | .
COc1cc(C2Nc3ccc4ncccc4c3C3=C2C(=O)CCC3)cc(OC)c1O (stereo not drawn) | 7 | 6 | . | 0 | 6 | 1 | .
COc1ccc(NC(=O)c2cccc(-c3ccc(O)cc3)c2)cn1 | 15 | 10 | ? | -50 | 41* | 9 | 17
CC(C)N(C(=O)[C@H]1C[C@H](CC(=O)NCCc2ccccn2)C(=O)N2CCc3c([nH]c4cc(-c5ccco5)ccc34)[C@]12C)C(C)C | 5 | 6 | . | 4 | 40* | . | 1
Cc1ccc(N2C(=O)CS(=O)C(c3ccccc3)C2=O)cc1C (stereo not drawn) | ? | 4 | 98* | 3 | 90* | 0 | 90*
CCC(=O)NC(c1ccc(Cl)cc1Cl)c1ccc2cccnc2c1O (stereo not drawn) | -7 | 9 | -3 | 1 | -4 | 3 | .
O=C(NCCc1ccc(Cl)cc1)C1CCCN(S(=O)(=O)c2cnc[nH]2)C1 (stereo not drawn) | 13 | 4 | 12 | -1 | 5 | 2 | .
CCN1C(=O)/C(=C/c2ccc(C)o2)N(C)C1=S | -12 | 15 | 2 | 6 | 45* | 3 | 1
SMILES | Rtt109 HAT inh | ABHD5 PLIN5 PPI | ALR H2O2 inh | rCAG RNA binder | PRMT1 FP inh | LANA-H2A inh | PRMT1 confirm
Nc1c(S(=O)(=O)c2ccccc2)c2nc3ccccc3nc2n1Cc1ccco1 | -78 | 16 | . | 12 | 33* | 5 | 2
CC(=O)c1ccc(NC(=O)c2ccc3nc(C)sc3c2)cc1 | -1 | -11 | -3 | -2 | 9 | -1 | .
CCOC(=O)c1ccc(CC(=O)c2ccc(O)c(O)c2O)o1 | ? | -16 | . | 33 | 43* | . | 7
O=C(CCN1CCc2ccccc2CC1)c1ccc2c(c1)OCCO2 | 177* | 20 | 27 | -4 | 40* | -4 | 29*
CCC(C)(O)c1cnc(CC(C)C)c(=O)n1O (stereo not drawn) | . | -4 | . | 2 | -4 | . | .
Cc1ccc(/C=C/C(=O)Nc2ccc([N+](=O)[O-])cc2)o1 | -1 | 29* | 8 | 28 | 42* | 3 | 4
O=C(Nc1ccccc1)Nc1cc(S(=O)(=O)N2CCOCC2)ccc1N1CCCC1 | 1 | -4 | -23 | 6 | 29* | -2 | 1
Cc1ccc(NC(NC(=O)c2cccs2)C(Cl)(Cl)Cl)cc1C (stereo not drawn) | 6 | -7 | 67 | 2 | 1 | 5 | .
O=C(O)Cn1cc(C(=S)N2CCCCC2)c2ccccc21 | 3 | -7 | 91* | 3 | 25* | -4 | 5
CN(Cc1ccccc1)S(=O)(=O)c1cccc(C(=O)OCc2ccccc2Cl)c1 | . | . | . | 5 | 0 | . | .
CCOC(=O)c1ccc(NC(=S)N2CCSC2c2ccc(Br)cc2)cc1 (stereo not drawn) | 6 | -22 | -6 | 3 | 82* | -3 | 5
CC(/C=N/n1c(-c2cc(C)[nH]n2)n[nH]c1=S)=C\c1ccccc1 | 5 | 3 | 61 | 4 | 1 | 1 | .
COc1cc2sc(-c3ccc(S(C)(=O)=O)cc3)c(C(=O)NCCCCO)c2cc1OC | -5 | 6 | -5 | 1 | -1 | 2 | .
CC#CC(=O)N1CCC(Oc2cccc(C(=O)NCc3ccccn3)c2)CC1 | 10 | 1 | 1 | -6 | 74* | 1 | 2
